Screening data from PubChem BioAssay.
Shown are actives, neighbours in structure and some others; about 3.5% of the full set was active somewhere.
TEAD-YAP block = TEAD-YAP interaction inhibition; HEK-TIYL cells, TEAD-Gal4/YAP UAS-luciferase luminescence; inhibition, % at 9.12 µM; actives 1.4% (n = 640,000); in the data active = inhibition above about 32%
GPR151 ag = human GPR151 activation; PathHunter beta-arrestin GPR151 cells, luminescence; activation, % at 11.2 µM; actives 1% (n = 650,000); AID 1508602; in the data active = activation above about 4.9%
Target sequence (Q8TDV0 whole entry, looked up): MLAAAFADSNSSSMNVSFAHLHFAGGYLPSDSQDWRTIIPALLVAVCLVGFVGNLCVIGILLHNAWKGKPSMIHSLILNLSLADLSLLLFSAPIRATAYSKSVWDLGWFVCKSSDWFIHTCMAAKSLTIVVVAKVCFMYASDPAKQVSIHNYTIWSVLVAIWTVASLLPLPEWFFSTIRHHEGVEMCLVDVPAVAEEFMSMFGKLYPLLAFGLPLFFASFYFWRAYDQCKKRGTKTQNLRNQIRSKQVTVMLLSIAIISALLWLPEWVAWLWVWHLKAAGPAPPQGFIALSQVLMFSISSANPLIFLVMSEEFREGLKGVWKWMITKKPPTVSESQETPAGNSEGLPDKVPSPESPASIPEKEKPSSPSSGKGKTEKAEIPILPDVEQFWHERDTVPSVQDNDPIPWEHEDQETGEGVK
MITF primary = inhibitors of human MITF. AlphaScreen MITF homodimerization, bead proximity signal. actives 0.91% (n = 650,000). O75030. inhibition, % at 2.6 µM; in the data active = inhibition above about 50%
FBW7 activator = activators of human E3 ligase FBW7 | AlphaScreen FBW7–phospho-cyclin E peptide binding, activator screen | normalized activity (activation), % at 26.1 µM | actives 0.13% (n = 650,000); in the data active = normalized activity above about 1.9%;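 also: purified mutant Fbw7 with reduced substrate affinity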
GPR151 conf act = confirmation of human GPR151 activators. shares compounds with GPR151 ag. GPR151 PathHunter beta-arrestin cells, luminescence, 90 min; % of EA-reagent control over plate median. activation, % at 11.2 µM. 6,700 tested, under 10 active. AID 1508609;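 active = mean percent activation across replicates above the confirmation screen cutoff of 4.91%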
GPR119 counter = counter-screen for GPR151 activators: effect on human GPR119. shares compounds with GPR151 ag. activation, % at 11.2 µM. AID 1508611. actives 0.3% (n = 6,700). GPR119 PathHunter beta-arrestin cells, luminescence, 90 min; 0 = compound-well median, 100 = enzyme-acceptor control;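 active = mean percent activation in the counterscreen above 29.09%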;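 also: counterscreen on off-target GPR119 to flag nonselective hits from the GPR151 activator screen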
Each line names hits and unclear results; the compound was inactive in the other large screens (follow-up assays come after a bar, where shown); ! = a repeat was not active.

CCOc1cc(/C=N/Nc2nc3c(c(=O)[nH]c(=O)n3C)n2CC(C)C)ccc1O	GPR151 ag 6.6 | GPR151 conf act inactive | GPR119 counter inactive
Cn1c(=O)c2c(nc(NCCO)n2Cc2cccc(Br)c2)n(C)c1=O	none
CCOC(=O)c1ccc(Nc2cc(=O)[nH]c(=O)[nH]2)cc1	none
CN(Cc1ccccc1)C(=O)c1ccc2c(=O)n(CCc3ccccc3)c(SCc3cccc([N+](=O)[O-])c3)nc2c1	GPR151 ag 11 | GPR151 conf act inactive | GPR119 counter inactive
Cc1cc(C)c2c(c1)/C(=N/Nc1ccc(S(N)(=O)=O)cc1[N+](=O)[O-])CCC2	none
CCCNCCC1CCC(=O)N1CCc1cccc(OC)c1 (stereo unspecified)	GPR151 ag 6.7 | GPR151 conf act inactive | GPR119 counter inactive
COC(=O)C1=CN(c2ccc(F)c(Cl)c2)C=C(C(=O)OC)C1c1cccc([N+](=O)[O-])c1	none
S=C(Nc1ccccc1)Nc1ccccc1Cl	none
COC(=O)[C@@H]1CCCN1Cc1ccc2c(c1)CN(Cc1ccc3c(c1)OCCO3)CCO2	none
CC1CCCCC1NC(=O)Cn1nc(-c2ccc(Cl)cc2)ccc1=O (stereo unspecified)	GPR151 ag 5.6 | GPR151 conf act inactive | GPR119 counter inactive
Cc1ccc(N=NNc2cccc([N+](=O)[O-])c2)cc1	GPR151 ag 5.9 | GPR151 conf act inactive | GPR119 counter inactive
CCOCCc1nnc(NC(=O)CC(c2ccccc2)c2ccccc2)s1	GPR151 ag 8.6 | GPR151 conf act inactive | GPR119 counter inactive
CCC(C)n1c(SCc2c(F)cccc2Cl)nc2ccsc2c1=O (stereo unspecified)	none
O=C(Nc1cccc(NC(=O)c2ccc(S(=O)(=O)N3CCCC3)cc2)c1)c1ccc(S(=O)(=O)N2CCCC2)cc1	none
O=C(Nc1ccc(S(=O)(=O)NCCc2ccccc2)cc1)c1ccccc1F	none
Cc1ccc(C(=O)N2CCCc3ccccc32)cc1C	none
Cc1sc(NC(=O)c2ccco2)c(CN2CCN(CCO)CC2)c1C	GPR151 ag 25 | GPR151 conf act inactive | GPR119 counter inactive
O=C(Cn1nc(-c2ccccc2F)ccc1=O)NCc1ccccc1F	none
CCOc1cc(C2C(C(=O)OC)=CN(C(C)C)C=C2C(=O)OC)cc(Br)c1O	GPR151 ag 7.2 | GPR151 conf act inactive | GPR119 counter inactive
CC(C)NC(=O)CSc1nc(-c2ccco2)cc(C(F)(F)F)n1	none
COc1cc(C(=O)N2CCCCC2)cc(Cl)c1OC	GPR151 ag 6.8 | GPR151 conf act inactive | GPR119 counter inactive
CCc1ccc(CN2CCN(C3CCCC3)CC2)cc1	none
CCOC(=O)c1sc2nccc3c2c1N=CN3c1ccccc1	GPR151 ag 5.3 | GPR151 conf act inactive | GPR119 counter inactive
COc1cc(=O)n2c(c1C(=O)N1CCCC1)CCN(Cc1cc(C)c(C)cc1C)CC2	GPR151 ag 5.2 | GPR151 conf act inactive | GPR119 counter inactive
COc1ccccc1-c1nnc2sc(-c3ccc4c(c3)OCCO4)nn12	TEAD-YAP block 53, GPR151 ag 5.7 | GPR151 conf act inactive | GPR119 counter inactive
Nc1ccc(S(=O)(=O)NNC(=O)C(=O)NNc2ccccn2)cc1	none
O=C(Nc1cccs1)N1CCC(Cn2cnc3ccccc32)CC1	none
CC(=O)Nc1ccc(NC(=O)c2cnc(-c3csc4ccccc34)s2)cc1	none
COc1ccc(CN2CCN(Cc3cccc(OC)c3O)CC2CCO)c(F)c1 (stereo unspecified)	none
COc1cc(C(=O)N2CCCC2C(=O)O)cc(OC)c1OC (stereo unspecified)	GPR151 ag 5.0 | GPR151 conf act inactive | GPR119 counter inactive
C=CCSc1ncnc2sc(C)c(C)c12	GPR151 ag 5.3 | GPR151 conf act inactive | GPR119 counter inactive
Cc1cc(/C=C(\C#N)c2nc3ccccc3[nH]2)c(C)n1C1CC1	none
N#Cc1ccccc1C(Br)C(Br)C(=O)O (stereo unspecified)	GPR151 ag 6.0 | GPR151 conf act inactive | GPR119 counter inactive
Cc1cc(C)cc(-n2c(C)cc(/C=C3/C(=N)N4C=CSC4=NC3=O)c2C)c1	none
Fc1ccc(CSc2ccc3nnc(-c4cccnc4)n3n2)cc1	GPR151 ag 5.3 | GPR151 conf act inactive | GPR119 counter inactive
